Source: PubChem BioAssay AID2551 (National Center for Advancing Translational Sciences (NCATS), 2010)
Screen size: about 310,000 compounds; about 17,000 (5.5%) were called active. Inconclusive results (about 11%) are left out. Shown is part of a subset that was picked to be rich in actives. A number with no mark means an inactive call. The call rests on the fitted dose curve; in most records, active means well fitted inhibition curve with a large enough effect; inconclusive means small, poorly fitted or top-dose-only effect, or effect the other way; inactive means no such curve, though single readings can be large or run the other way.

Molecular target: Nuclear receptor ROR-gamma (Mus musculus) (UniProt P51450)
Assay: qHTS for inhibitors of ROR gamma transcriptional activity; further: nearly all actives have a fitted effect of over 60% in size
Conditions: Drosophila S2 Gal4-RORgamma UAS-luciferase reporter, 20 h; series mostly up to 53.6 µM; activity change, negative = inhibition: at the top concentration
Procedure, shortened: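 Drosophila Schneider cells stably carrying a metallothionein-driven Gal4 DBD–ROR gamma fusion and a UAS-Photinus luciferase reporter were exposed to compound for 1 hr, then induced with copper sulfate (700 uM final) for 20 hr at ambient temperature before luminescence reading.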
On the % scale 0 is the no-effect control and ±100 the full control effect; potency means the concentration at half of the fitted maximal effect.

Chain of Nuclear receptor ROR-gamma (Mus musculus) (P51450 whole entry, looked up): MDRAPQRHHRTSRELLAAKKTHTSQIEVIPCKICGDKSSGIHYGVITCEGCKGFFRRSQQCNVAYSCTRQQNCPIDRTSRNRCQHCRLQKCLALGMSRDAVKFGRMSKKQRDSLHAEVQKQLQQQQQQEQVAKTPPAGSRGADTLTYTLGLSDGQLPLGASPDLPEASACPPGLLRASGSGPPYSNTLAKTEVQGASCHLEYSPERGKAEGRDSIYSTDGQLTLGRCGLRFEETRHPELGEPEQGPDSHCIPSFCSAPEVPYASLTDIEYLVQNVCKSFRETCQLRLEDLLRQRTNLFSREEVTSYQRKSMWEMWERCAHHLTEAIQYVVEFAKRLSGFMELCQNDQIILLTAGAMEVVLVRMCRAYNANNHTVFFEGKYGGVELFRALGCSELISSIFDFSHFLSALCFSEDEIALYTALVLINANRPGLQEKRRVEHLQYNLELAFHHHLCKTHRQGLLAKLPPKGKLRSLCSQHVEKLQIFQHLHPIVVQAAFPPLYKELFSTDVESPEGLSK

Row | SMILES | activity change, negative = inhibition | Potency
1 | Cc1ccc(NC2=C(Cl)C(=O)OC2OC(=O)c2ccccc2C)cc1 (stereo not drawn) | 40.2% | –
2 | Cc1cccc(OCC(=O)NC(=S)Nc2ccccc2N2CCOCC2)c1 | – | 11.2 µM (active)
3 | S=C1NC(c2ccccc2)=NCN1c1ccc(Br)cc1 | – | 8.91 µM (active)
4 | CC(C)CC(=O)NC(=S)Nc1ccc(F)cc1F | -0.129% | –
5 | Cc1cccnc1CCNC(=O)C1CCC(=O)N(Cc2cccc(F)c2)C1 (stereo not drawn) | 0.715% | –
6 | O=C(NCc1cccnc1)C12CC3CC(CC(C3)C1)C2 | 0.141% | –
7 | CCOC(=O)c1c(S(=O)(=O)Nc2cccc(Cl)c2)c(C)n(C)c1C | -21.2% | –
8 | O=C(c1ccc(F)cc1)N1CCCC(C(=O)N2CCCCC2)C1 (stereo not drawn) | 1.02% | –
9 | CN(C(=O)c1cccc(OC2CCN(S(=O)(=O)N(C)C)CC2)c1)C1CCOC1 (stereo not drawn) | 10.1% | –
10 | O=C(NC1CCN(S(=O)(=O)c2ccc(F)cc2)CC1)c1ccccc1 | -28.7% | –
11 | O=C(N/N=C/c1ccc2c(c1)OCO2)c1ccc(Cn2cc([N+](=O)[O-])cn2)o1 | 28.1% | –
12 | Cc1nn(CC(=O)Nc2nc3ccccc3s2)c(C)c1[N+](=O)[O-] | 5.91% | –
13 | CC(=O)NN1C(=O)c2ccccc2NC1c1ccccc1 (stereo not drawn) | 1.65% | –
14 | O=C(CCN1C(=O)[C@H]2CC=CC[C@H]2C1=O)NCc1nc(-c2ccccc2)no1 | 8.53% | –
15 | O=C(NCc1cccc(Cl)c1)C1CCC(=O)N(C2CC2)C1 (stereo not drawn) | 1.36% | –
16 | O=C(OCC(=O)N1CCN(C(=O)c2ccco2)CC1)c1cccc(O)c1 | 20.5% | –
17 | Cn1c(-c2ccco2)nc2cc3ccccc3cc21 | – | 6.31 µM (active)
18 | CN(Cc1ccccc1)C(=O)c1ccc(NC2=NC3CS(=O)(=O)CC3S2)cc1 (stereo not drawn) | -0.867% | –
19 | CCS(=O)(=O)N1Cc2ccccc2CC1C(=O)Nc1ccc(OC)cc1OC (stereo not drawn) | 16% | –
20 | CCOc1ccccc1OCCCNCc1ccccc1 | -1.61% | –
21 | COc1ccc(NC(=O)CC2C(=O)NC3CCCCC3N2C(=O)c2ccc(F)cc2)cc1 (stereo not drawn) | 8.91% | –
22 | COc1ccc(OCC(=O)NNC(=O)c2ccc(-c3ccccc3)cc2)cc1 | -11.6% | –
23 | O=S(=O)(O)c1nc2ccccc2n1Cc1ccc(Cl)cc1 | 2.35% | –
24 | O=C(/C=C/c1ccc2c(c1)OCCO2)c1ccc(O)cc1 | – | 1.26 µM (active)
25 | COc1ccccc1-c1nnc(SCC(=O)Nc2ccccc2)o1 | -0.697% | –
26 | Cn1c(=O)c2ccccc2n(CC(=O)Nc2ccc3c(c2)OCCO3)c1=O | 38.8% | –

Row | SMILES | activity change, negative = inhibition | Potency
27 | CC1=C(C(N)=O)C(c2ccc(F)cc2)n2nc(CCCO)nc2N1 (stereo not drawn) | -6.31% | –
28 | COc1ccc(CCNC(=O)c2c(C)nn(-c3ccccc3)c2Cl)cc1 | 24.7% | –
29 | COc1cc(OC)cc(C(=O)Nc2ccc(S(=O)(=O)Nc3cc(C)on3)cc2)c1 | 1.82% | –
30 | N#C/C(=C(/O)COC(=O)COc1ccc(Cl)cc1)c1nc2ccccc2[nH]1 | – | 8.91 µM (active)
31 | CCN(C(=O)C1CCCN(c2nc(-c3ccc(OC)cc3)no2)C1)c1ccc(OC)cc1 (stereo not drawn) | 38.9% | –
32 | CC(C)C(NS(=O)(=O)c1cccs1)C(=O)Nc1nc(C(C)(C)C)cs1 (stereo not drawn) | – | 11.2 µM (active)
33 | CNC(=S)N/N=C/c1ccc(N2CCOCC2)s1 | – | 1.26 µM (active)
34 | Cc1ccc(S(=O)(=O)Nc2nc(C)cc(N/N=C/c3ccc(O)cc3)n2)cc1 | -15% | –
35 | O=C(Nc1cccc(Cl)c1Cl)c1ccccc1NC(=O)C1CC=CCC1C(=O)O (stereo not drawn) | 25.4% | –
36 | COc1ccc2ccccc2c1/C=N/NC(=O)c1cc(C)[nH]n1 | -11.2% | –
37 | Nc1ccc(-c2nnc(-c3ccccc3)o2)cc1 | 4.3% | –
38 | Cc1ccnc(SCC(N)=O)n1 | 9.61% | –
39 | COc1ccc2c(c1)N(C)/C(=C1/SC(=S)N(NC(C)=O)C1=O)S2 | 4.75% | –
40 | COc1cc(/C(=C/c2ccccc2)c2ccccc2)c2c(c1)oc1ccccc12 | 16.7% | –
41 | CC1CCCCN1CCCNc1ccc(C(CC(N)=O)NC(=O)c2ccccc2)cc1[N+](=O)[O-] (stereo not drawn) | -13.3% | –
42 | O=C(CCC1CCN(C(=O)c2cccc(Cl)c2F)CC1)Nc1ccccc1 | 2.14% | –
43 | Cc1scc(C(=O)NNC(=S)NCC(C)C)c1C | – | 1.78 µM (active)
44 | O=C(NCc1ccco1)/C(=C/c1ccco1)NC(=O)c1ccccc1 | 0.839% | –
45 | COc1ccc(-n2nnnc2-c2nc3ccccc3s2)cc1 | – | 12.6 µM (active)
46 | CCOC(=O)c1c(-c2ccccc2)oc2cc(Br)c(O)c(C=O)c12 | -14.8% | –
47 | C/C(=N\NC(=O)c1ccccc1F)c1ccccn1 | – | 0.631 µM (active)
48 | O=C(NNC1=NCCC1)c1cccc(S(=O)(=O)N2CCCCC2)c1 | – | 12.6 µM (active)
49 | Cc1ccc(NC(=O)c2nc[nH]c2C(=O)N[C@@H](CCCCNC(=O)OC(C)(C)C)C(=O)OC(C)(C)C)cc1 | – | 8.91 µM (active)
50 | COc1ccc(/C=N/NC(=O)c2ccccc2)cc1OS(=O)(=O)c1ccccc1 | -28.3% | –
51 | Cc1cc(NC(=O)c2ccco2)c(=O)n(Cc2c(F)cccc2Cl)c1 | 6.19% | –
52 | CCOC(=O)c1cnc(-n2nc(C)cc2C)nc1NNc1cc(C)nc(-c2ccccc2)n1 | – | 0.1 µM (active)

Row | SMILES | activity change, negative = inhibition | Potency
53 | O=C(CCc1nnc2ccc(NCc3ccco3)nn12)Nc1cc(F)ccc1F | 12.4% | –
54 | Cc1nnc(NC(=O)CSc2nccn2-c2cccc(C)c2C)s1 | – | 10 µM (active)
55 | CCOc1ccccc1Oc1cn[nH]c1-c1ccc(OC)cc1O | – | 8.91 µM (active)
56 | CCOC(=O)N1CCN(C(=O)C(C)NC(=O)c2ccco2)CC1 (stereo not drawn) | 10.7% | –
57 | CC1=C(C(=O)OC(C)(C)C)C(c2ccc(Br)cc2)NC(=O)N1CCCC(=O)O (stereo not drawn) | -10.5% | –
58 | CCCC[C@]12Cc3cc(OC)c(OC)cc3C(O1)C1=C(CC3(CCCCC3)OC1=O)O2 | 3.02% [at 10 µM] | –
59 | Cc1ccc(-n2nc3c(c2NC(=O)c2ccc4c(c2)OCO4)CSC3)c(C)c1 | -43.7% | –
60 | COc1ccc(C(C(=O)NCC2CCCO2)N(C(=O)Cn2nnc3ccccc32)c2ccc(NC(C)=O)cc2)cc1OC (stereo not drawn) | -6.87% | –
61 | Nc1nnnn1CC(=O)N/N=C/c1ccc(-c2cccc(Cl)c2)o1 | -17.9% | –
62 | Cc1ncoc1C(=O)N1CCCC(C(=O)c2ccc3c4c(cccc24)CC3)C1 (stereo not drawn) | 27.1% | –
63 | COc1ccc(C2=NN(C(C)=O)C(c3ccccc3)C2)cc1 (stereo not drawn) | 7.98% | –
64 | O=C(O)c1cc([N+](=O)[O-])c(Nc2cccc3ccccc23)c([N+](=O)[O-])c1 | -7.65% | –
65 | CN1C(=O)CN2CCc3ccccc3C2c2cc(Cl)ccc21 (stereo not drawn) | 15.5% | –
66 | O=[N+]([O-])c1cc([N+](=O)[O-])c(Oc2cc(F)cc(F)c2F)cc1NN1CCCCC1 | -2.04% | –
67 | C/C(=N\O)C1(C)N(O)C(C)(C)C(c2ccc(Br)cc2)=[N+]1[O-] (stereo not drawn) | 9.2% | –
68 | Cc1ccc(OCC(=O)Nc2ccccc2C(=O)NC2CC2)cc1C | 12.5% | –
69 | C/C(=N\NC(=O)CNc1cccc2ccccc12)c1ccc(Br)s1 | -40.1% | –
70 | CCOc1cc(N2CCOCC2)c(OCC)cc1NC(=O)COc1cccc2cccnc12 | -34.3% | –
71 | CC(c1ccco1)N(C(=O)Nc1ccccc1)C1CCCCC1 (stereo not drawn) | 1.37% | –
72 | O=S(=O)(c1ccc(Cl)s1)N1CCC2(CC1)OCCO2 | 3.72% | –
73 | COc1ccc(N2CCN(C3CCCCC3NS(=O)(=O)c3ccccc3)CC2)cc1 (stereo not drawn) | -0.458% | –
74 | O=C(Cn1ncc2c3ccccc3n(Cc3ccccc3)c2c1=O)NCCCN1CCOCC1 | -2.33% | –
75 | Cc1ccc(OCC(=O)NCCCNC(=O)c2ccco2)cc1C | 10.6% | –
76 | COC(=O)c1ccc2ccccc2c1OC1OC(CO)C(O)C(O)C1NC(C)=O (stereo not drawn) | -4.64% | –
77 | Cc1ccccc1C(=O)OC1OC(=O)C(Cl)=C1Nc1ccccc1 (stereo not drawn) | – | 11.2 µM (active)
78 | O=C(O)c1ccc(OCC2CCCO2)cc1 (stereo not drawn) | -11.8% | –

Row | SMILES | activity change, negative = inhibition | Potency
79 | Cc1ccc(NC(=O)CN(C)C(=O)COC(=O)C(C)(C)Oc2ccc(Cl)cc2)cc1 | 6.56% | –
80 | Cc1ccc(F)c(NC(=O)CCOc2ccccc2C)c1 | -20.8% | –
81 | C=CCOc1ccccc1/C=N/NC(=O)Cc1ccccc1 | -31.9% | –
82 | O=C(Nc1ccc(Br)cc1)c1cc(S(=O)(=O)Nc2ccccn2)ccc1Cl | -0.848% | –
83 | S=c1[nH]ccn1-c1ccc(Cl)cc1 | – | 3.55 µM (active)
84 | Cc1cc(OCC(=O)Nc2c(C)n(C)n(-c3ccccc3)c2=O)ccc1[N+](=O)[O-] | 16.1% | –
85 | Cc1[nH]c2ccccc2c1CCN(Cc1cccs1)C(=S)NC(C)(C)C | 3.01% | –
86 | Cc1c(NC(=O)/C=C/C(=O)O)cccc1[N+](=O)[O-] | -4.11% | –
87 | CC(CN1CCOCC1)OC(=O)c1ccc(Cl)cc1Cl (stereo not drawn) | -11.3% | –
88 | Cc1ccc2c(=O)cc(C(=O)NCCc3ccc(S(N)(=O)=O)cc3)oc2c1C | -29% | –
89 | S=C(Nc1ccc(Br)cc1Cl)NC1CCN(Cc2ccccc2)CC1 | – | 10 µM (active)
90 | Cc1ccc(S(=O)(=O)NNC(=O)/C=C/c2cccc(F)c2)cc1 | -0.345% | –
91 | O=C(CCCO)N/N=C/c1cc(Br)ccc1O | – | 3.98 µM (active)
92 | COc1cccc(NC(=O)NCCN2CCCCC2)c1 | -0.679% | –
93 | Cc1ccc(C)c(N2CCN(C(=O)Cn3ncn4cccc4c3=O)CC2)c1 | 1.67% | –
94 | CC(=O)NCCC(=O)Nc1cc(S(=O)(=O)N2CCCCC2)ccc1Oc1cccc(C)c1 | 11% | –
95 | CCC(C)(C)C1CCC(=NNC(=O)c2ccc(Br)o2)CC1 (stereo not drawn) | – | 11.2 µM (active)
96 | CNC(=O)c1[nH]cnc1C(=O)N[C@@H](CC(C)C)C(=O)OCc1ccccc1 | – | 10 µM (active)
97 | COc1ccc(C(=O)CCc2ccccc2O)c(OC)c1 | 3.95% [at 1.91 µM] | –
98 | COc1ccc(NC(=S)NCCNC(C)=O)cc1 | 13.1% | –
99 | CC(C)c1ccc(/C=C/C(=O)NNC(=O)c2cccnc2)cc1 | -4.07% | –
100 | C=CCOc1ccc(/C=C2/C(=O)ON=C2C)cc1OCC | 17% | –
101 | CC(CC(=O)Nc1ccc(F)cc1F)S(=O)(=O)c1ccc2c(c1)NC(=O)CO2 (stereo not drawn) | 18.2% | –
102 | COCCNC(=S)N/N=C/c1c(C)[nH]c2ccccc12 | – | 11.2 µM (active)
103 | CCCNC(=O)c1ccc(N2CCC3(CC2)CC(c2ccc(Cl)cc2)=NO3)c([N+](=O)[O-])c1 | 20.5% | –
